Reference: PubChem BioAssay AID1240 (Sanford-Burnham Center for Chemical Genomics, 2008)
Hit rate of the full screen: of about 50,000 compounds, about 800 (1.6%) showed an effect of 50% or more. Shown is part of a subset that was picked to be rich in strong results.

Molecular target: Bcl-2-like protein 10 (Homo sapiens) (UniProt Q9HD36)
Assay: Phenotype converters, Bcl-B/TR3 peptide binding displacement, primary biochemical FP (AID 1240);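 also: 0% = Bcl-B with tracer peptide and DMSO and 100% = tracer peptide lacking Bcl-B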
Details: GST-Bcl-B / FITC-TR3 peptide fluorescence polarization; stronger effect = higher value; compound at 3.75 mg/L

Bcl-2-like protein 10 (Homo sapiens), sequence (Q9HD36 whole entry, looked up): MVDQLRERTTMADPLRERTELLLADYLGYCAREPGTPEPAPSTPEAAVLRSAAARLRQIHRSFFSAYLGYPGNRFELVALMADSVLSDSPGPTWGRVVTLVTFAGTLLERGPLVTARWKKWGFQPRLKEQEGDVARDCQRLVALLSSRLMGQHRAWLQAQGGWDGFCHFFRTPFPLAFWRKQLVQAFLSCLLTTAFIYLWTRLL

Row | SMILES | displacement [%]
1 | Cc1cc(C)n(C2CC(=O)N(c3ccccc3)C2=O)n1 (stereo unspecified) | 0.8
2 | C=CCN1C(=O)/C(=C\c2cn(C)c3ccccc23)C(=O)NC1=S | -18.2
3 | N=C1S/C(=C\c2ccc3c(c2)OCO3)C(=O)N1c1ccc(F)cc1 | 2.6
4 | O=C(COc1ccccc1Cl)Nc1ccc2oc(-c3ccncc3)nc2c1 | 136
5 | Nc1c(C(=O)c2ccc(Br)cc2)sc2nc(C(F)(F)F)c(C(=O)c3cccs3)cc12 | 51.1
6 | COc1ccc(C(=O)N2CCN(C3C4CC5CC(C4)CC3C5)CC2)cc1OC (stereo unspecified) | -6.5
7 | O=C(Nc1ccc(Cl)c(Cl)c1)c1cc([N+](=O)[O-])ccc1N1CCCCC1 | 14
8 | O=C(Nc1cccc(C(F)(F)F)c1)c1nn2c(c1Br)NC(c1cccs1)CC2C(F)(F)F (stereo unspecified) | 4.5
9 | Cn1c(-n2c(CCN3C(=O)c4ccccc4C3=O)nc3ccccc3c2=O)nc2ccccc21 | 66.3
10 | Cc1cc(C=C2C(=O)NC(=S)NC2=O)c(C)n1-c1ccc(N2CCOCC2)cc1 | 22.3
11 | CCOc1cc(OCC)cc(C(=O)Nc2ccc(-c3nc4ncccc4o3)cc2)c1 | 0.6
12 | Cc1ccc(CN2CCN(N=Cc3c(O)ccc4ccccc34)CC2)c(C)c1 | 0.3
13 | C=CCSc1nc(C)c2cc(OCC)ccc2n1 | 7.4
14 | Cc1cc(/C=C2/C(=O)NC(=O)N(c3ccccc3)C2=O)c(C)n1-c1ccccc1 | 30.8
15 | COc1ccc(/C=C2/SC(NC(C)=O)=NC2=O)c(OC)c1 | 133
16 | Cc1ccc(/C=N/NS(=O)(=O)c2ccc(C)cc2)cc1 | 8
17 | Cc1cc(/C=C2\C(=O)NC(=S)N(c3ccc(Cl)cc3)C2=O)c(C)n1C | 29.5
18 | CCCS(=O)(=O)c1c(S(=O)(=O)CCC)c2c(C)cccn2c1C(N)=O | -9.8
19 | CCC(C)(C)C1CCc2c(sc(NC(=O)c3cnccn3)c2C(=O)OC)C1 (stereo unspecified) | 6.1
20 | NC(=O)c1cccc(N=Cc2cc(Cl)cc(Cl)c2O)c1 | 145
21 | COc1ccc(CN2CCN(C3CCN(Cc4ccccc4)CC3)CC2)cc1Br | -9.1
22 | CCCCNc1ccc2c3c(cc(=O)n2C)-c2ccccc2C(=O)c13 | 129
23 | Cc1ccc(CN2CCN(/N=C\c3cc(Br)ccc3O)CC2)cc1 | -6

Row | SMILES | displacement [%]
24 | COc1cccc2c1NC(c1ccccc1Br)C1CC=CC21 (stereo unspecified) | -4.2
25 | CCN1C(=O)/C(=C\c2cccc(OCCOc3cccc(OC)c3)c2)SC1=S | 3.4
26 | COc1ccc(C2NCCc3c2[nH]c2ccccc32)cc1OC (stereo unspecified) | 8.4
27 | COc1ccc(Cl)cc1/C=C(/C#N)C(=O)Nc1cccc(Br)c1 | 14.8
28 | CCOc1ccc(N2C(=O)S/C(=C\c3ccc(C)o3)C2=O)cc1 | 108
29 | COc1ccc(C2=C/C(=C/c3ccc(OC)cc3OC)C(=O)O2)cc1 | 144
30 | CCOC(=O)C1=C(C)N=c2s/c(=C\c3ccc(O)c(OC)c3)c(=O)n2C1c1ccc(N(C)C)cc1 (stereo unspecified) | -13.9
31 | CN1CCN(CCCOc2ccc(Br)cc2)CC1 | -8.4
32 | CCOC(=O)c1c(NC(=O)CC2Nc3ccccc3NC2=O)sc(C)c1C (stereo unspecified) | -9.5
33 | CCn1cc(/C=C2/C(=O)NN(c3ccccc3)C2=O)c2ccccc21 | 13.1
34 | O=C1S/C(=C/c2ccc(-c3ccc(F)cc3)o2)C(=O)N1c1ccccc1 | 12.2
35 | COc1cccc(/C=N/NC(=O)c2cccc(N3CCCC3=O)c2)c1 | -3.5
36 | COc1cc(/C=c2/sc3nc4ccccc4n3c2=O)cc(I)c1OCc1ccccc1 | 74.2
37 | O=C1NC(=Nc2ccc(O)cc2)S/C1=C/C=C/c1ccccc1 | -5.6
38 | O=C1/C(=C/c2ccc3c(c2)OCO3)SC(=S)N1c1ccc(F)cc1 | 11.8
39 | COc1ccc(Br)cc1C1C(C(=O)OCCOC(C)C)=C(C)NC2=C1C(=O)CCC2 (stereo unspecified) | -2.6
40 | Cc1ccccc1N1C(=O)c2ccc(C(=O)O)cc2C1=O | -3.3
41 | O=Cc1ccc(/C=C2/SC(=S)N(Cc3ccccc3)C2=O)cc1 | 10.5
42 | COc1ccc(NC2(c3ccccc3)C(=O)c3c(Cl)c(Cl)c(Cl)c(Cl)c3C2=O)cc1 | 4.4
43 | CN(C)c1ccc(NS(=O)(=O)c2ccc(N3C(=O)CCC3=O)cc2)cc1 | 19.2
44 | Cc1ccc(/C=C(\C#N)c2nc(-c3ccc([N+](=O)[O-])cc3)cs2)o1 | 3.5
45 | CCOC(=O)C1=C(C)NC(C)=C(C(=O)OCC)C1c1cccs1 | -5.1
46 | O=c1[nH]c(=O)n(-c2ccccc2)c(O)c1C(c1cccnc1)c1c(O)n(-c2ccccc2)c(=O)[nH]c1=O | -5

Row | SMILES | displacement [%]
47 | COc1ccc(/C=C2/SC(=Nc3ccc(O)cc3)NC2=O)cc1 | -15.9
48 | O=C1NCC(c2ccccc2)C1C(=O)N/N=C\c1cc([N+](=O)[O-])cc(Br)c1O (stereo unspecified) | 5.6
49 | O=c1[nH]c(=O)n(-c2cccc(C(F)(F)F)c2)c(O)c1C=C1C=CC=N1 | 6.3
50 | COc1cccc(/C=C2/N=C(c3ccc(NC(C)=O)cc3)OC2=O)c1 | 33.2
51 | CCN1C(=O)/C(=C\c2ccccc2)C(C(=O)OC)=C1C | -23.3
52 | O=C1NC(=O)N(c2ccccc2)C(=O)/C1=C\c1ccc(-c2ccccc2[N+](=O)[O-])o1 | 2.7
53 | Cc1ccc(-c2ccccc2)n1-c1cccc(C(=O)O)c1 | 1.2
54 | CCN(CC)c1ccc(C=C(C#N)C#N)c(OC)c1 | 91.5
55 | CN(C)CCCNC(=O)c1ccc(N(C)S(=O)(=O)c2ccccc2)cc1 | -13.4
56 | CCOC(=O)C(=C/C=C1/Sc2ccccc2N1C)C(=O)OCC | 131
57 | Cc1ccc(-n2nc3cc(C)c(NC(=O)c4ccco4)cc3n2)cc1 | 107
58 | CCc1ccc(/C=C(/C#N)c2nc3ccc(C)cc3[nH]2)cc1 | 3.2
59 | CCOC(=O)C1=C(C)NC(=O)CC1c1cc2c(cc1Br)OCO2 (stereo unspecified) | -6.4
60 | O=C1NC(=O)N(c2ccc(Cl)cc2)C(=O)/C1=C\c1ccc(N2CCCC2)cc1 | 71.4
61 | Cc1ccc(N2C(=O)/C(=C/c3ccc(Oc4ccc([N+](=O)[O-])cn4)cc3)C(=O)NC2=S)c(C)c1 | 7.3
62 | CCOc1ccc(-c2cc(C(=O)Nc3nnc(C)s3)c3ccccc3n2)cc1 | 6.3
63 | Cc1cc(/C=C2/NC(=S)NC2=O)c(-c2ccccc2)n1-c1ccccc1 | -14.7
64 | Cc1cc(Nc2ccccc2)n2c(nc3ccccc32)c1C#N | -2.8
65 | CN(C)/C=C1\N=C(c2cccc(Br)c2)OC1=O | 0.8
66 | COCCCNC(=O)c1ccc(C(=O)NCCCOC)cc1 | -6.5
67 | N#C/C(=C\c1ccc(-c2ccc(Cl)cc2)o1)c1ccccc1 | 130
68 | Nc1nonc1C(=O)N/N=C/c1cc(Cl)cc(Cl)c1O | 9
69 | CCOc1ccccc1NC(=O)c1cc(C(=O)OC)cc([N+](=O)[O-])c1 | -7.1

Row | SMILES | displacement [%]
70 | O=C(Nc1ccc2c(c1)Cc1ccccc1-2)c1cc2ccccc2o1 | 134
71 | COc1ccc(C(=O)Nc2cc3nn(-c4ccc(OC)cc4)nc3cc2C)cc1 | 2.2
72 | O=C(Nc1ccc(I)cc1)/C(=C\c1cccc([N+](=O)[O-])c1)NC(=O)c1cccs1 | -0.6
73 | COc1cc(C=C2C(=O)NC(=O)NC2=O)ccc1OCc1c(C)no[n+]1[O-] | -3.9
74 | Cc1csc(-c2cc3ccc(OCc4c(F)c(F)c(F)c(F)c4F)cc3oc2=O)n1 | 6.9
75 | CN1C(=O)NC(=O)/C(=C/c2ccc(-c3ccc(Cl)c(Cl)c3)o2)C1=O | -7.2
76 | O=C(CCCN1C(=O)/C(=C\c2cccs2)SC1=S)Nc1cccnc1 | -0.9
77 | CCN1C(=O)/C(=C\c2ccc(OCc3ccccc3Cl)cc2)SC1=S | 15.9
78 | Cc1ccc(N2NC(=O)/C(=C/C=C/c3ccccc3)C2=O)cc1C | 8.4
79 | CC(=O)Nc1ccc(/C=C(/C#N)C(=O)N/N=C/c2ccc(NC(C)=O)cc2)cc1 | 110
80 | CC(=O)N/C(=C\c1ccccc1)C(=O)NC(CC(C)C)C(=O)O (stereo unspecified) | -2.1
81 | O=C(NCC1CCCO1)c1ccc(S(=O)(=O)N2CCCCC2)cc1 (stereo unspecified) | -4.5
82 | O=C1CC(N(Cc2ccco2)C(=S)NCCc2ccccc2)C(=O)N1c1ccc(F)cc1 (stereo unspecified) | 27.4
83 | O=C(Nc1ccccc1C(=O)NCCCn1ccnc1)c1ccccc1 | 83.5
84 | CN1C(=O)NC(=O)/C(=C/c2ccc(-c3cccc(Cl)c3Cl)o2)C1=O | 74.5
85 | COc1ccc(Cl)cc1N(CC(=O)N1CCCCC1)S(=O)(=O)c1ccc(C)c([N+](=O)[O-])c1 | 2.3
86 | CCOc1cc(C2CC(=O)NC(C)=C2C(=O)OC)cc(Br)c1OC (stereo unspecified) | 10.6
87 | COc1ccc(S(=O)(=O)N(Cc2ccccc2)c2ccccc2C(=O)N2CCOCC2)cc1 | -1.1
88 | Cc1ccc(Cc2cnc(NC(=O)c3cccc([N+](=O)[O-])c3)s2)cc1 | 26.3
89 | O=C1/C(=C/Nc2ccccc2NS(=O)(=O)c2ccccc2)CCc2ccccc21 | 10.4
90 | CCc1cc(C)cc(OCCn2cc(/C=C3/SC(=S)N(C)C3=O)c3ccccc32)c1 | 123
91 | O=C1NC(=Nc2ccc(Br)cc2)S/C1=C\c1ccc2c(c1)OCO2 | 68.8
92 | COc1ccc(NC(=O)CCN2C(=O)/C(=C\c3cccc(OC)c3)SC2=S)cc1 | -5.5

Row | SMILES | displacement [%]
93 | Cc1c(O)nc(Nc2nc(C)c3ccccc3n2)[nH]c1=O | 9
94 | O=[N+]([O-])c1ccc(N/N=C/c2ccc(-c3ccc(Cl)cc3)o2)cc1 | -4
95 | Cc1noc2c1/C(=N\O)CC(c1ccccc1)C2 (stereo unspecified) | 2.6
96 | N#CC(C#N)=C/C(=C/C(C#N)C#N)c1ccccc1 | 109
97 | O=C(NC12CC3CC(CC(C3)C1)C2)c1ccc(Cl)c(Cl)c1 | 6.9
98 | N#C/C(=C/c1ccc(Cl)cc1)C(=O)Nc1ccc(O)cc1 | 7.1
99 | COC(=O)C1=CNC=C(C(=O)OC)C1c1cccc(OCc2ccccc2)c1 | 1.2
100 | O=C(/C=C/Nc1ccccc1F)c1ccccc1 | 8.2
101 | Cc1cc(-c2ccccc2)sc1/C(O)=C/c1nc2ccccc2[nH]c1=O | 112
102 | CCOC(=O)c1cc(-c2ccc(C=C3C(=O)N(C)C(=O)N(C)C3=O)o2)ccc1Cl | 111
103 | CCN(CC)c1ccc(/C=C(\C#N)C(=O)Nc2ccc(OC)cc2)c(OC)c1 | -6.6
104 | O=C1CNC(=O)c2c(ncn2Cc2ccccc2)N1 | -13.2
105 | O=C1OC(c2ccc(NC(=O)C(F)(F)F)cc2)(c2ccc(NC(=O)C(F)(F)F)cc2)c2ccccc21 | 4.8
106 | Cc1ccsc1/C=c1\sc2nc3ccccc3n2c1=O | -8.5
107 | O=C(Oc1ccc(Br)cc1C(=S)N1CCOCC1)c1ccc([N+](=O)[O-])cc1 | 7.3
108 | O=C(NCCNc1ccc(Cl)cc1[N+](=O)[O-])c1ccccc1F | -0.6
109 | CCc1ccc(/C=C2\C(=O)NN(c3ccc(Cl)c(Cl)c3)C2=O)cc1 | 5.7
110 | O=C(N/N=C/c1ccc(Cl)c(Cl)c1)C1CC(=O)N(c2ccccc2)C1 (stereo unspecified) | -9.3
111 | O=C1/C(=C\c2ccc3c(c2)OCO3)N=C(c2ccccc2)N1c1ccc(F)cc1 | 179
